Compounds with a hit are over-represented: about 4% of the library has one in this group of screens.
MITF TRPM1 HTS: MITF TRPM1 promoter activation in melanoma cells. SK-MEL-5 TRPM1-promoter luciferase, 24 h; % of positive control, neutral wells = 0. AID 588334. actives 0.75% (n = 300,000). activation, % at 12.5 µM;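 active = mean activation of at least 80% with every replicate also reaching 80%; inconclusive = mean reaches 80% but some replicate falls short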;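 note: 0% = neutral control wells and 100% = parthenolide positive control wells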
LMP1 NFkB inh: reduces LMP1-driven NF-kappaB luciferase signal. LMP1-induced NF-kappaB luciferase reporter cells, luminescence. inhibition, % at 12.5 µM. actives 0.69% (n = 350,000). AID 504558; in the data active = inhibition above about 41%; inconclusive = no clear call, values can overlap the other calls;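 note: 0% = neutral control wells and 100% = reference inhibitor control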
Wnt bcat act: Wnt/beta-catenin pathway activation; Wnt/beta-catenin reporter cell assay, activator, plate reader; activation, % at 9.35 µM; actives 1.2% (n = 300,000); AID 743398; in the data active = activation above about 30%, passing the limit was not always enough; inconclusive = no clear call, values can overlap the other calls;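 note: 0% = neutral control wells and 100% = positive control wells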
Statin myotox sup: suppression of simvastatin myotoxicity. C2C12 myotubes + simvastatin, ATP luminescence, 48 h; scaled: DMSO 0, geranylgeraniol control 100. actives 0.78% (n = 330,000). rescue of ATP level, % at 7.49 µM;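 active = mean ATP rescue above about 67%, or every replicate alone reaching that limit, limit read from the data, passing the limit was not always enough; inconclusive = no clear call, values can overlap the other calls; inactive = mean under the limit and some replicate under it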;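 note: myotubes were challenged with 10 µM simvastatin during compound exposure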
MITF TRPM1 inh: MITF TRPM1 promoter inhibition in SK-MEL-5 cells | SK-MEL-5 TRPM1 promoter luciferase, 24 h | inhibition, % at 12.5 µM | actives 0.83% (n = 330,000) | AID 488899;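 active = mean inhibition across replicates of 60% or more, whatever share of single replicates reaches that level; inconclusive = some that reach 60%, reason not given; inactive = mean inhibition across replicates below 60%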
esBAF inh: SWI/SNF esBAF complex inhibition; actives 2% (n = 350,000); AID 602393; mouse ES cells, Bmi1-luciferase knock-in reporter, 24 h; 100% = twice the neutral-well signal; reporter increase, % at 12.5 µM; in the data active = activation above about 40%; inconclusive = no clear call, values can overlap the other calls;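 note: 0% = median of the plate's neutral control wells and 100% = double that signal; a rise in the Bmi1 reporter signal indicates esBAF inhibition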
The depositor's hits bear a star; ? = inconclusive; / = no result shown.

SMILES | MITF TRPM1 HTS | LMP1 NFkB inh | Wnt bcat act | Statin myotox sup | MITF TRPM1 inh | esBAF inh
CCCCc1ccc(Nc2ncnc3nc[nH]c23)cc1 | 105* | -16 | 25 | 7 | -96 | 9
O/N=C/c1ccc(OCc2ccccc2)c(Cl)c1 | 77 | -25 | / | / | -72 | /
CSc1cccc(NC(C)C(=O)NCc2ccccc2)c1 (stereo not drawn) | -16 | -3 | 0 | / | 15 | /
CCCn1nnnc1SCC(=O)N1CCCc2ccccc21 | / | -22 | 2 | 9 | 1 | -12
Cc1nc(NC(=S)NC(=O)c2ccccc2)sc1C | 57 | -37 | 1 | -28 | -52 | 45*
COc1ccccc1N1CCN(C(=O)c2ccc(S(=O)(=O)N3CCCCCC3)cc2)CC1 | -11 | 4 | / | 127* | 13 | 1
CN(C(=O)c1cccc(COc2ccc(Cl)cc2Cl)c1)c1ccccc1 | 38 | -5 | / | 1 | -35 | 72*
CC(C)(C)c1nnc(NC(=O)COc2ccc3c(c2)OCO3)s1 | 85* | -39 | -2 | 11 | -87 | 69*
O=C(Nc1nnc(Cc2ccccc2F)s1)Nc1ccccc1F | 29 | -20 | 5 | -2 | -30 | 44*
O=C(Nc1cccc(F)c1)Nc1cccc(Cl)c1 | 60 | -8 | 24 | -18 | -60 | 55*
CN1CCN(C(=O)C[C@H]2C=C[C@@H](NC(=O)Nc3ccccc3F)[C@@H](CO)O2)CC1 | / | / | / | -1 | / | 1
Cc1cc(C)cc(NC(=O)c2sc3nc(C)cc(C)c3c2N)c1 | 63 | -16 | 11 | -8 | -62 | 70*
COC(=O)c1ccc(NC(=O)Cn2nnc3ccccc32)cc1 | 54 | -38 | 24 | / | -52 | 71*
O=C(Oc1cccc(/C=N/Nc2nc(Nc3ccccc3)nc(N3CCOCC3)n2)c1)c1ccco1 | 103* | -6 | -1 | / | -93 | /
C=CCN1C(=O)S/C(=C\c2ccc(N3CCOCC3)cc2C)C1=O | / | 8 | 39* | 2 | -98 | 73*
O=[N+]([O-])c1ccc(-c2cccnc2)cc1 | 11 | -1 | -2 | -3 | -10 | -6
CCN(CC)CCOc1ccccc1OC | 1 | 1 | -1 | 4 | 0 | -8
COc1ccc(C(=O)NCCNC(=O)c2ccc(C)nc2)cc1 | -9 | -5 | 1 | 10 | 8 | -7
CN(C)c1cccc(-c2nnc(SCCCC#N)o2)c1 | 43 | 2 | 41* | 5 | -39 | 13
Cc1nn(C)c(C)c1S(=O)(=O)NCc1cccs1 | / | -3 | / | 82* | -2 | -3
COc1ccc(N/N=C(/Oc2ccc([N+](=O)[O-])cc2)C(C)=O)cc1 | -7 | 0 | 1 | / | 9 | /
CN1CCN(Cc2nc3ccccc3c(=O)n2Cc2nc(-c3ccc4ccccc4c3)cs2)CC1 | -88 | 6 | 1 | / | 88* | /
CCCCn1nnc(NC(=O)c2cc3ccccc3o2)n1 | ? | -29 | / | -2 | -90 | 59*
O=C(Nc1ccc2c(c1)OCCO2)c1ccc(Br)s1 | 16 | -27 | -4 | / | -18 | /
CC(=O)Oc1ccc(/C=C2/CCc3ccccc3C2=O)cc1 | 75 | 3 | 13 | 5 | -72 | 52*
SMILES | MITF TRPM1 HTS | LMP1 NFkB inh | Wnt bcat act | Statin myotox sup | MITF TRPM1 inh | esBAF inh
CCOc1ccc(NC(=O)CN(C)C(=O)c2cn(-c3ccc(F)cc3)nc2-c2cccc(OC)c2)cc1OCC | 1 | 5 | 0 | 12 | 1 | 7
COc1ccc(CCN2C(=S)N(C)C(=O)C2CC(=O)Nc2ccc(OC)cc2)cc1 (stereo not drawn) | 18 | -6 | -6 | 1 | -18 | -2
C=CCN1C(=O)/C(=C/c2ccc(OC)cc2)S/C1=N/c1nccs1 | 18 | -5 | -3 | / | -14 | /
N#C/C(=C/c1ccc(N2CCOCC2)o1)c1ccc(Cl)cc1 | 106* | -31 | -14 | 4 | -94 | ?
COc1ccc(CCNC(=O)c2ccc(OC)c(OC)c2)cc1OC | 2 | 1 | 0 | -12 | -2 | 1
COc1ccc(C(=O)Nc2ccc(NC(=O)c3ccccn3)cn2)cc1 | 21 | 4 | 6 | -11 | -17 | 19
Cc1cc(=O)oc2cc(OCC(=O)Nc3nccs3)ccc12 | 53 | -17 | 38* | -9 | -46 | 17
CCCCCOc1ccc(C(=O)NCCC(=O)NCCCC(=O)OCC)cc1 | / | -3 | -2 | / | -1 | /
COc1ccc(NC(=O)Nc2ccc3c(c2)CC(=O)N([C@H](C)CO)C[C@H](C)[C@H](CN(C)S(C)(=O)=O)O3)cc1 | / | / | / | -6 | / | -1

From PubChem
